FGF22 binding-1: binders of recombinant human FGF22 by thermal shift; SYPRO orange fluorescence; percent of sucrose octasulfate shift, DMSO zero; activity (Tm shift, normalised), % at 9.99 µM; hit rate 1.5% among 340,000; AID 651658;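 active = mean Tm shift, scaled 0 neutral to 100 positive control, at about 1.3% or above, every replicate too, limit read from the data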
MLL AF4-AF9 inh: blocks AF4 peptide binding to human AF9. P42568. AlphaScreen, biotin-AF4 peptide binding to FLAG-AF9. inhibition, % at 10 µM. hit rate 0.47% among 350,000. AID 651704;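 active = every replicate reaching a set inhibition limit, whatever the replicate mean, cut at about 25% in these data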;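 note: 0% = plate neutral control median and 100% = total signal loss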
Target sequence (P42568 whole entry, looked up): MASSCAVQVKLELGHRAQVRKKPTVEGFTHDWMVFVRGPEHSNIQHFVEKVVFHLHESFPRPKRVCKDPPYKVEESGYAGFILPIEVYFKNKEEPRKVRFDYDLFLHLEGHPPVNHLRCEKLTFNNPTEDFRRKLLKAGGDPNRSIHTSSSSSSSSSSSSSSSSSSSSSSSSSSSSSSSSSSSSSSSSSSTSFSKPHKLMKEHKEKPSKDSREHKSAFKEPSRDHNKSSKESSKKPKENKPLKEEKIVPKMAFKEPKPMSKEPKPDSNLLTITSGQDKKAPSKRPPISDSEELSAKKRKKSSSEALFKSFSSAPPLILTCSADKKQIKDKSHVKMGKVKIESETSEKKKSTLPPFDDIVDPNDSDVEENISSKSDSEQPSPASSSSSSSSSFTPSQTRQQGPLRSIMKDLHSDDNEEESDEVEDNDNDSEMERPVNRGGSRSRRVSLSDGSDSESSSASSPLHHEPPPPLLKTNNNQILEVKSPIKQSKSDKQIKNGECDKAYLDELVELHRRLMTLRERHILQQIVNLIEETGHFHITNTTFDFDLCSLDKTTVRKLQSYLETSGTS
ERAP1 inh: inhibitors of human ERAP1 aminopeptidase | inhibition, % at 10.7 µM | Q9NZ08 | hit rate 0.15% among 340,000 | recombinant ERAP1, Leu-AMC fluorescence, 60 min;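 active = mean replicate inhibition of at least 30%, or all replicates individually reaching that 30% level; inactive = mean below 30% and not every replicate reaching it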;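 note: 0% = neutral control wells and 100% = L-leucinethiol positive control wells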
RAD52 anneal inh: inhibitors of human RAD52 DNA annealing; hit rate 0.46% among 360,000; recombinant RAD52 DNA annealing, FRET fluorescence; inhibition, % at 18.7 µM; P43351;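 active = every replicate showing at least 50% inhibition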
DENV2 CPE rescue: inhibitors of DENV2 cytopathic effect; hit rate 1.7% among 350,000; CPE inhibition, % at 9.99 µM; DENV2-infected cells, cytopathic effect rescue, plate reader; in the data active = CPE inhibition above about 20%, passing the limit was not always enough; tested in BHK-21 cells;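 note: 0% = median of neutral control wells and 100% = median of positive control wells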
FGF22 binding-2: binds human FGF22 shifting its melting temperature; recombinant FGF22 thermal shift, SYPRO orange fluorescence; hit rate 2% among 1,000; shares compounds with FGF22 binding-1; thermal shift activity, °C (ΔTm) at 38 µM;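 active = fitted rise in melting shift crosses a set limit at or below the top valid dose tested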
TSA no protein: counter-screen for FGF22 binders: compound-only thermal shift, no protein; shares compounds with FGF22 binding-1; compound-only SYPRO orange thermal shift counter-screen; AC50, µM (top dose mostly 38 µM); hit rate 2% among 1,000;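 active = rising signal whose fitted curve reaches the 0.54 level within the top valid dose, showing a melting point, actives reach about 13 µM in these data; inactive = the rest, including activity in the opposite direction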; note: value is where the raw curve crosses a fixed level and not half-maximal
Starred values were filed as active, the others as inactive; i = inactive; ? = inconclusive; · = no result shown; [ ] = another dose, or the depositor's remark. Compounds with a hit are over-represented: about 4% of the library has one in this group of screens.

SMILES	FGF22 binding-1	MLL AF4-AF9 inh	ERAP1 inh	RAD52 anneal inh	DENV2 CPE rescue	FGF22 binding-2	TSA no protein
CCOc1cc2c3c(c1)C(C)=CC(C)(C)N3C(=O)C2=O	0	16	0	-13	-3	·	·
CN(C)CC(=O)N[C@H]1CC[C@@H](CCNC(=O)C2CCCC2)O[C@H]1CO	0	0	-2	5	-5	·	·
c1ccc(COc2ncnc3c2ncn3CCCNCc2ccccn2)cc1	0	-2	·	-31	-6	·	·
COCC(=O)Nc1ccc2c(c1)OC[C@H](C)N(CCC(F)(F)F)C[C@H](C)[C@@H](OC)CN(C)C2=O	·	-7	-5	-3	-1	·	·
O=Cc1cc(N=Nc2cccc(C(=O)O)c2)ccc1O	2.0*	-2	3	-11	?	0.065	i
O=C(c1ccc2c(c1)OCO2)N1CC(=O)N2[C@@H](CO)[C@H](c3ccc(C#CCC4CCCC4)cc3)[C@@H]2C1	1.8*	4	1	21	9	-0.027	i
C/C=C/c1ccc([C@H]2[C@@H](CO)N(C(C)=O)C23CN(C(=O)c2ccc(F)cc2)C3)cc1	1.4*	5	1	-8	-5	-0.22	i
CNC(=S)N(Cc1ccc(OC)cc1)C1CC(=O)N(c2ccc(C(=O)OC)cc2)C1=O (stereo not drawn)	2.2*	2	2	-13	?	-0.043	i
COc1ccccc1CN1C[C@H](C)[C@@H](OC)CN(C)C(=O)c2ccc(NC(C)=O)cc2OC[C@@H]1C	0	7	3	11	-2	·	·
Cc1ccc(NC(=O)C2CCCN2C(=O)Oc2ccccc2)c(C)c1 (stereo not drawn)	2.2*	-1	3	0	-3	-0.007	i
Cc1noc(C)c1S(=O)(=O)Nc1ccc2c(c1)CC(=O)N([C@H](C)CO)C[C@@H](C)[C@H](CN(C)S(C)(=O)=O)O2	1.3*	·	·	·	-9	-0.038	i
O=C(O)c1[nH]c2ccc(Br)cc2c1CCN1C(=O)c2cccc([N+](=O)[O-])c2C1=O	3.0*	-13	·	-16	-1	·	i
C[C@H]1CN([C@@H](C)CO)S(=O)(=O)c2ccc(C#CC3CCCCC3)cc2O[C@@H]1CN(C)C	1.3*	11	-7	27	8	0.14[42 µM]	i
Cc1ccc(C(=O)NCC(=O)OCC(=O)c2cc(C)n(Cc3ccco3)c2C)cc1	0	3	-2	-19	-5	·	·
CC(C)NC(=O)Nc1cccc2c1O[C@@H](CN(C)Cc1ccc(C(=O)Nc3ccccc3N)cc1)[C@@H](C)CN([C@H](C)CO)C2=O	1.5*	1	1	9	-11	0.17	i
Cc1occc1C(=O)N/N=C/c1sc(N2CCOCC2)nc1-c1ccccc1	0	1	0	-12	3	·	·
Cc1nn(-c2ccccc2)c(Cl)c1/C=N/NC(=O)c1cccnc1	17*	7	0	-7	-4	0.11	i
COc1ccccc1CN1CCNC(=O)C1CC(=O)NCC1CCOCC1 (stereo not drawn)	0	0	-3	-42	-4	·	·
COCC(=O)N(C)C[C@@H]1Oc2cc(C#Cc3ccccc3)ccc2S(=O)(=O)N([C@H](C)CO)C[C@H]1C	1	4	1	-7	-3	·	·
COc1ccc(NC(=O)N(C)C[C@H]2Oc3ccc(NS(=O)(=O)c4ccc(Cl)cc4)cc3C(=O)N([C@H](C)CO)C[C@H]2C)cc1	1.4*	-2	1	3	14	-0.034[42 µM]	i
COc1ccc(S(=O)(=O)Nc2cccc3c2O[C@H](CN(C)C(=O)Nc2ccc4c(c2)OCO4)[C@H](C)CN([C@H](C)CO)C3=O)cc1	-1	8	2	6	7	·	·
C[C@H]1CN([C@@H](C)CO)C(=O)c2cccc(NS(=O)(=O)c3ccc(Cl)cc3)c2O[C@H]1CN(C)Cc1ccc(C(F)(F)F)cc1	0	4	0	-14	20	·	·
O=[N+]([O-])c1ccc(CSc2nnc(Cc3ccccc3)o2)cc1	1.4*	6	·	3	0	0.023	i
C[C@@H]1CN([C@@H](C)CO)C(=O)Cc2cc(NC(=O)CCC(F)(F)F)ccc2O[C@H]1CN(C)CC1CC1	0	-3	-2	5	2	·	·
CCCCCc1cc(=O)oc2c(C(CCN3CCCC(C)C3)c3ccc4c(c3)OCO4)c(OC)cc(OC)c12 (stereo not drawn)	0	21	0	11	-4	·	·
SMILES	FGF22 binding-1	MLL AF4-AF9 inh	ERAP1 inh	RAD52 anneal inh	DENV2 CPE rescue	FGF22 binding-2	TSA no protein
CCC(=O)N1CC2(CCN(Cc3nccs3)CC2)c2c(n(C)c3cc(OC)ccc23)[C@@H]1CO	1.3*	0	1	8	4	0.14	i
CC(C)(C)c1ccc(N/N=C(\C#N)S(=O)(=O)C(C)(C)C)cc1	0	1	8	-9	5	·	·
CCCOc1nc2ccccc2cc1/C=C/C(=O)O	0	1	0	-42	-6	·	·
Cc1ccc(-c2ccc([C@@H]3[C@@H](CO)N4C(=O)CN(C(=O)c5ccc(F)cc5)C[C@H]34)cc2)cc1	1.2*	2	3	-6	?	-0.12	i
COc1ccc2c3c([nH]c2c1)[C@H](CO)NCC31CCN(Cc2ccccc2)CC1	0	-9	·	·	7	·	·
O=C(N/N=C/c1ccc(Br)s1)c1ccncc1	0	-1	2	-25	3	·	·
CC1CCCC(NC(=O)COC(=O)CCC(=O)c2cccs2)C1C (stereo not drawn)	0	-3	-4	-8	1	·	·
CC(C)(C)S(=O)(=O)/C(C#N)=N/Nc1ccc(Cl)cc1	1.7*	1	6	-10	-7	0.023	i
COCC(=O)N(C)C[C@@H]1Oc2cc(C#Cc3ccccc3)ccc2S(=O)(=O)N([C@@H](C)CO)C[C@H]1C	1.6*	4	4	-5	4	0.027[42 µM]	i
COc1cc(/C=C2/C(=N)N3C(=NC2=O)SN=C3S(C)(=O)=O)ccc1OS(=O)(=O)c1ccc(C)cc1	·	0	0	-37	5	·	·
COc1ccc(Cc2nnc(-c3ccccc3)o2)cc1	17*	·	·	-14	-1	0.2	i
CC1C(=O)Nc2ccc(S(=O)(=O)NCCc3ccc(Cl)cc3)cc2NC1=O (stereo not drawn)	1.6*	7	-2	-16	-12	-0.37	i

High-throughput results deposited in PubChem BioAssay by Broad Institute.
